Our source for the Potency and outcome values is PubChem BioAssay (Tox21).

A short description of assay [1]: Nuclear factor erythroid 2-related factor 2/antioxidant responsive element (Nrf2/ARE) small molecule agonists: qHTS cell viability counter screen in human keratinocytes (AID 1919968; active = well fitted curve in the direction sought with a large enough effect in the repeat runs; an effect the other way counts as inactive or inconclusive; note: nearly all actives have a fitted effect of over 55% in size; note: potency is the fitted concentration of half-maximal effect). The method in brief:
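Cells of the KeratinoSens line were plated at 1,500 per well and left for 5 h before compound transfer from DMSO stocks. After a 23 h incubation (37 C, 5% CO2), CellTiter-Fluor was added. Signal was taken as fluorescence intensity 1 h later.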
On the technique in general: In qHTS, concentration-response curves come from the screen itself.

Assay [2] in a line: Nuclear factor erythroid 2-related factor 2/antioxidant responsive element (Nrf2/ARE) small molecule agonists: luciferase reporter gene qHTS assay in human keratinocytes (AID 1919969). Note: nearly all actives have a fitted effect of over 35% in size. Note: potency is the fitted concentration of half-maximal effect.
The target in assay [3] is KiSS-1 receptor (Homo sapiens) (UniProt Q969F8). In words: Human kisspeptin (KISS1R) small molecule agonists, calcium flux assay in KISS1R-HEK293 cells (AID 1920064; active = well fitted curve in the direction sought with a large enough effect in the repeat runs; an effect the other way counts as inactive or inconclusive). A digest of the protocol:
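Cell line: HEK293, stable human KISS1R. Dye loading 1 h at 37 C after 18 h culture. Read: kinetic fluorescence, 480/540 nm, 3 min at 1 s intervals.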
(Calcium assays in cells follow changes in intracellular calcium, usually with a dye or a luminescent sensor.)

Assay [4] can be described thus: G protein-coupled receptor (GPCR) small molecule agonists, calcium flux assay: HEK293 wild type cell line counter screen (AID 1920065). A digest of the protocol: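 Tox21 10K compounds, 15 concentrations each in triplicate, pin-transferred in DMSO onto dye-loaded cells; kinetic read at 480/540 nm for 3 min, 1 s intervals.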
A short description of assay [5]: p53 small molecule agonists, cell-based qHTS assay with human liver microsomes (AID 1963577). A digest of the protocol:
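Cells carrying a p53-responsive bla reporter were rested 5 h (37 C, 5% CO2) before compound transfer. Human liver microsomes plus NADPH, 0.5 mg/mL final apiece, supplied metabolism during the 16 h 37 C exposure.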

The nature of assay [6]: p53 small molecule agonists, cell-based qHTS assay with human liver microsomes: qHTS cell viability counter screen (AID 1963579). Note: nearly all actives have a fitted effect of over 45% in size. A digest of the protocol:
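Seed p53RE-bla cells at 4,000 per well; incubate 5 h at 37 C; add compound, human liver microsomes and NADPH; incubate 16 h at 37 C; add CellTiter-Glo; after 30 min at room temperature, read luminescence.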

The nature of assay [7]: p53 small molecule agonists, cell-based qHTS assay: qHTS cell viability counter screen (AID 1963581). Note: nearly all actives have a fitted effect of over 45% in size. Note: potency is the fitted concentration of half-maximal effect. A digest of the protocol: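 ATP content measured by luminescence in HCT-116 p53RE-bla cells treated 16 h at 37 C, same wells as the reporter screen.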
A short description of assay [8]: p53 small molecule agonists, cell-based qHTS assay (AID 1963582; active = well fitted activation curve with a large enough effect in the signal ratio in the repeat runs, not every such curve was filed as active; the % refers to the signal ratio). The method in brief: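 16 h compound exposure (37 C) of p53 response element–bla cells, preceded by 5 h recovery at 37 C/5% CO2; read-out via LiveBLAzer B/G FRET substrate, 2 h RT, fluorescence intensity.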
Assay [9] concerns the target 5-hydroxytryptamine receptor 2A (Homo sapiens) (UniProt P28223). The assay can be described thus: 5-hydroxytryptamine receptor 2A (HTR2A) small molecule antagonists, cell-based qHTS assay (AID 1963586). Note: nearly all actives have a fitted effect of over 45% in size. A digest of the protocol:
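CHO cells stably expressing human HTR2A were plated for 18 h at 37 C, then loaded with calcium dye for 1 h. Compounds were preincubated 5 min at room temperature before DOI (4 nM solution) was added. Kinetic fluorescence was read for 3 min.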

Assay [10] has the same target. In words: 5-hydroxytryptamine receptor 2A (HTR2A) small molecule agonists, cell-based qHTS assay (AID 1963587). Note: nearly all actives have a fitted effect of over 30% in size. The method in brief: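 Kinetic calcium-flux fluorescence (2 min, 1 sec intervals) after compound addition in agonist mode. HTR2A-CHO cells were cultured 18 h, then dye-loaded 1 h at 37 C.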
Assay [11] deals with Muscarinic acetylcholine receptor M1 (Homo sapiens) (UniProt P11229). In words: Cholinergic receptor muscarinic 1 (CHRM1) small molecule antagonists, cell-based qHTS assay (AID 1963588). Note: nearly all actives have a fitted effect of over 40% in size. A digest of the protocol:
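Compounds were tested at 15 concentrations in three independent runs. Dye-loaded CHRM1-CHO cells were exposed 5 min at room temperature before stimulation by acetylcholine added at 50nM. Intracellular calcium was read kinetically on FDSS for 3 min.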

Assay [12] shares this target. The assay can be described thus: Cholinergic receptor muscarinic 1 (CHRM1) small molecule agonists, cell-based qHTS assay (AID 1963589). Note: nearly all actives have a fitted effect of over 35% in size. A digest of the protocol: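 Homogeneous fluorescence calcium flux, agonist mode. Human M1-expressing CHO cells; compound dosed at 15 concentrations, three independent runs; signal sampled every 1 sec.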
Assay [13] can be described thus: cAMP Responsive Elements (CRE) small molecule antagonists, cell-based qHTS assay (AID 1963591; active = well fitted inhibition curve with a large enough effect in the signal ratio in the repeat runs, not every such curve was filed as active; the % refers to the signal ratio; note: potency is the fitted concentration of half-maximal effect). The method in brief: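 First, CRE-bla HEK293T cells settled 18 h at 37 C. Next, compound and 0.25 uM final NKH477 were applied for 3 h. Last, LiveBLAzer B/G substrate was loaded for 2 h at room temperature.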
Assay [14] concerns the target Beta-2 adrenergic receptor (Homo sapiens) (UniProt P07550). In words: Adrenergic beta2 receptor (ADRB2) small molecule antagonists, cell-based qHTS assay (AID 1963592). Note: series mostly up to about 92 µM; nearly all actives have a fitted effect of over 50% in size. A digest of the protocol:
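Assay format: CHO-ADRB2 cells, 18-20hr seeding at 37C/5% CO2, then compound plus 1nM isoproterenol agonist mix for 0.5hr RT. Homogeneous time-resolved fluorescence cAMP detection after 1hr, expressed as 665/615 nm ratio.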

Assay [15] deals with D(2) dopamine receptor (Homo sapiens) (UniProt P14416). In words: Dopamine D2 receptor (DRD2) small molecule agonists, cell-based qHTS assay (AID 1963594). Note: nearly all actives have a fitted effect of over 35% in size. A digest of the protocol: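 cAMP accumulation in DRD2-HEK293 cells measured by HTRF after 1 h detection; compounds added 10 min before NKH477 (200nM […]) forskolin-analogue stimulation, 30 min at room temperature, with Ro20-1724 present at 0.1 mM final.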
Chain of D(2) dopamine receptor (Homo sapiens) (P14416 whole entry, looked up): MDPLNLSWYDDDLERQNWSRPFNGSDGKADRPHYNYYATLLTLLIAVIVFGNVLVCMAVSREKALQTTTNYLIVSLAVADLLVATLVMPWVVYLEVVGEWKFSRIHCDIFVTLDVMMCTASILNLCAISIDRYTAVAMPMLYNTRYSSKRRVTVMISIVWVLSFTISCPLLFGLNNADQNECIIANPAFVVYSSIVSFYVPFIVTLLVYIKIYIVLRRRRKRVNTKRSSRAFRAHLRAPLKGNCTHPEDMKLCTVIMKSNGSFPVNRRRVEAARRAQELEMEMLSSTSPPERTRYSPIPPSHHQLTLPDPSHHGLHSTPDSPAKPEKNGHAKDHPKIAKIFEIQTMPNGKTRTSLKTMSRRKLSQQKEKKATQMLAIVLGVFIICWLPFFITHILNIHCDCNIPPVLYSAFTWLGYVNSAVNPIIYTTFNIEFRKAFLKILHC

For assay [16] the target is unchanged. In words: Dopamine D2 receptor (DRD2) small molecule antagonists, cell-based qHTS assay (AID 1963595; active = well fitted inhibition curve with a large enough effect in the signal ratio in the repeat runs, with a control signal flat; the % refers to the signal ratio; note: potency is the fitted concentration of half-maximal effect). The method in brief:
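Antagonist mode in DRD2-HEK293 cells: after compound addition with 0.1 mM Ro20-1724, cells received quinpirole (12 nM) and NKH477 (200 nM) for 30 min at room temperature; HTRF cAMP read after 1 h detection.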

A short description of assay [17]: p53 small molecule agonists, cell-based qHTS assay with rat liver microsomes (AID 1963578). A digest of the protocol: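 Fluorescence from a beta-lactamase reporter under a p53 response element was measured after cells had been incubated 16 h at 37 C with test compound and rat liver microsomes plus NADPH (0.5 mg/mL final each).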
A short description of assay [18]: cAMP Responsive Elements (CRE) small molecule agonists, cell-based qHTS assay (AID 1963590). Note: potency is the fitted concentration of half-maximal effect. A digest of the protocol:
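HEK 293T cells stably bearing CRE-bla were plated at 2,000 cells per well and rested 18 h. Compounds, positive controls or DMSO were added for 3 h at 37 C. LiveBLAzer B/G substrate was then loaded for 2 h at room temperature.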

A short description of assay [19]: p53 small molecule agonists, cell-based qHTS assay with rat liver microsomes: qHTS cell viability counter screen (AID 1963580). Note: nearly all actives have a fitted effect of over 45% in size. The method in brief:
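Cytotoxicity counter screen: intracellular ATP read by CellTiter-Glo luminescence in the p53 reporter wells. HCT-116 p53RE-bla cells were treated for 16 h at 37 C alongside rat liver microsomes and NADPH, each 0.5 mg/mL final.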

Assay [20] has as its target Beta-2 adrenergic receptor (Homo sapiens) (UniProt P07550). The assay can be described thus: Adrenergic beta2 receptor (ADRB2) small molecule agonists, cell-based qHTS assay (AID 1963593).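 Note: CHO cells stably overexpressing human ADRB2.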 The method in brief:
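CHO cells stably over-expressing ADRB2 were plated overnight at 37C, then dosed with compounds plus a stimulation mix containing 100uM IBMX and 25uM Ro-20-1724 for 0.5hr at room temperature. cAMP was measured by HTRF competition, 1hr.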

Unmarked numbers belong to inactive results. Inconclusive results are not listed. The source made the active and inactive calls. Unless noted, calls come from the whole dose curve.

Chain of Muscarinic acetylcholine receptor M1 (Homo sapiens) (P11229 whole entry, looked up): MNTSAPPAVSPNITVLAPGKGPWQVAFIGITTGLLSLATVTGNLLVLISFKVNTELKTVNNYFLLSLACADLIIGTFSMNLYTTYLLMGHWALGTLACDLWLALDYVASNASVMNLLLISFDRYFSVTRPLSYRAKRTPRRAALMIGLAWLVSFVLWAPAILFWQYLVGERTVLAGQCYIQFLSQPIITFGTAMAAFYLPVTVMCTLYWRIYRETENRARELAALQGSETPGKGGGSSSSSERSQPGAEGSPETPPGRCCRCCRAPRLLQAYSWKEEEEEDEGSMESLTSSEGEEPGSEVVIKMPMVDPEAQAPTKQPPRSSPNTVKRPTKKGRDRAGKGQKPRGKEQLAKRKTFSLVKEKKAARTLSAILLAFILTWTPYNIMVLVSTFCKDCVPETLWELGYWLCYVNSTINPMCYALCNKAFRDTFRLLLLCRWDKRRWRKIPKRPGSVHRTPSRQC
Chain of Beta-2 adrenergic receptor (Homo sapiens) (P07550 whole entry, looked up): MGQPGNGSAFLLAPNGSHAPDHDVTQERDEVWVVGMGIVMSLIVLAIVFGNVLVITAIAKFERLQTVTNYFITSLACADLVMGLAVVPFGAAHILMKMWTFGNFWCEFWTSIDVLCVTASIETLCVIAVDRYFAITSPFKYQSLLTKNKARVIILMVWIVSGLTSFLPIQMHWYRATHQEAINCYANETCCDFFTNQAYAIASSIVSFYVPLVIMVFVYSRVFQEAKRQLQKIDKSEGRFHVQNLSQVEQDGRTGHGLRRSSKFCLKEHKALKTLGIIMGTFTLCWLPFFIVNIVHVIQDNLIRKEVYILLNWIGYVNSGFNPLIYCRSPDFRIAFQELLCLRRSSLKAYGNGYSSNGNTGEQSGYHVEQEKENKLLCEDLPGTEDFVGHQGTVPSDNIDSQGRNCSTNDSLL
Chain of 5-hydroxytryptamine receptor 2A (Homo sapiens) (P28223 whole entry, looked up): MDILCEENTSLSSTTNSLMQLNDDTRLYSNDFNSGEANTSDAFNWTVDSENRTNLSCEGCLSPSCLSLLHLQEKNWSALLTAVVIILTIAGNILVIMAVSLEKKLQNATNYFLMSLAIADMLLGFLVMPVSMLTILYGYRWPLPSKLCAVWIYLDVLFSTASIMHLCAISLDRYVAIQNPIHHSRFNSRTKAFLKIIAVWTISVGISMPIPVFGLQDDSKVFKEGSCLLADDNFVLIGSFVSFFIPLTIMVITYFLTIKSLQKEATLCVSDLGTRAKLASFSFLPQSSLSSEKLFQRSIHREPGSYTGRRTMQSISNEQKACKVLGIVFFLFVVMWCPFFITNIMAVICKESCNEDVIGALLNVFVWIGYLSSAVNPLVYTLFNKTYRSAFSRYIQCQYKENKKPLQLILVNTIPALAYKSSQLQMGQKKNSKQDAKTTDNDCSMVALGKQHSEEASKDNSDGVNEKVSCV
Chain of KiSS-1 receptor (Homo sapiens) (Q969F8 whole entry, looked up): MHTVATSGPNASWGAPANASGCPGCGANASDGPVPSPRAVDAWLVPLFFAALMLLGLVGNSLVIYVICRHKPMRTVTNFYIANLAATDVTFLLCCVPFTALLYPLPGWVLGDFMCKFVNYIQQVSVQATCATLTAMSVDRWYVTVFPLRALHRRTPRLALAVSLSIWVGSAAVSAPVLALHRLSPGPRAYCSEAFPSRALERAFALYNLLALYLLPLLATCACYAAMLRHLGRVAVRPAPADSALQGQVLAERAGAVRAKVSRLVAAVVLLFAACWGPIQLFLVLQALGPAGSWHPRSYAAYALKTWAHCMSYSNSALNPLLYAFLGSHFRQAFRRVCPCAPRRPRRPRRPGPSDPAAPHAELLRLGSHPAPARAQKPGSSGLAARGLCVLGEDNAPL

As to `Nc1cc([N+](=O)[O-])cc(Cl)c1O`, the Potency entry in assay [1], in assay [2], in assay [5], in assay [6], in assay [7] and in [8] was “inactive” in each case. Moreover, the Potency entry in assay [9], in assay [10], in assay [11], in assay [12], in assay [13] and in assay [14] was “inactive” in each case. For the same compound, the Potency result in [15] and in assay [16] was “inactive” each time. Moreover, the outcome in assay [3] and in assay [4] was inactive.
As for `COc1cc(-c2nc(NC(=O)c3cc4cc(C)cc(C)c4n3CC(=O)O)sc2CCC2CCCCC2)c(OC)cc1Cl`, the Potency was 17.7 µM (active) in assay [1], 12.5 µM (active) in [2] and 6.65 µM (active) in [7]. Besides, the outcome in assay [3] and in [4] was inactive. Also, the Potency entry in assay [5], in assay [17], in assay [6], in assay [9], in assay [11] and in [12] was “inactive” in each case. The Potency entry in assay [14], in assay [15] and in assay [16] was “inactive” in each case.
In the case of `Oc1ccc2c(c1)CCC2`, the Potency entry in assay [1], in assay [2], in [5], in assay [17], in assay [6] and in assay [7] was “inactive” each time. In addition, the Potency result in assay [8], in assay [9], in assay [10], in [11], in assay [12] and in assay [18] was “inactive” throughout. Besides, the Potency result in assay [13], in [15] and in assay [16] was “inactive” each time. For the same compound, the outcome in assay [3] and in assay [4] was inactive.
`Cc1nc2n(c(=O)c1CCN1CCC(c3noc4cc(F)ccc34)CC1)CCCC2`: the Potency entry in [1], in assay [2], in assay [5], in assay [17], in [6] and in [8] was “inactive” in each case. In addition, the Potency entry in [18], in [13] and in assay [15] was “inactive” in each case. Besides, the outcome in [3] and in assay [4] was inactive.
`CCCCCCCCc1ccc(S(=O)(=O)O)cc1`: the Potency result in [1], in [2], in assay [5], in assay [17], in assay [19] and in assay [8] was “inactive” each time. Further, the Potency result in assay [9], in [11], in assay [12], in [18], in assay [14] and in assay [20] was “inactive” throughout. The Potency entry in assay [15] and in [16] was “inactive” each time. Also, the outcome in assay [3] and in assay [4] was inactive.
In the case of `CN1C(=O)N(c2ccccc2Br)Cc2cnc(Nc3ccc4c(c3)OCC(CO)O4)nc21` (configuration not stated), the Potency in [1] was 54.5 µM (active); in [13], 57 µM (active). The Potency result in assay [2], in assay [5], in assay [6], in assay [19], in assay [7] and in assay [9] was “inactive” throughout. Besides, the Potency result in assay [10], in [11], in assay [12] and in [15] was “inactive” each time. For the same compound, the result in [3] and in assay [4] was inactive.
As to `CNC(=O)c1cnn(-c2nc(N)c3ncn([C@@H]4O[C@H](CO)[C@@H](O)[C@H]4O)c3n2)c1`, the Potency entry in [1], in assay [2], in assay [5], in [17], in assay [6] and in [7] was “inactive” throughout. Besides, the Potency result in [8], in assay [9], in assay [10], in assay [11], in assay [12] and in assay [14] was “inactive” throughout. Further, in assay [20], the Potency result was “inactive”. Further, the outcome in assay [3] and in assay [4] was inactive. Besides, the Potency is 11.9 µM (active) in assay [18] and 1.88 µM (active) in [16].
As to `CCC(C)c1cc([N+](=O)[O-])cc([N+](=O)[O-])c1OC(=O)OC(C)C` (configuration not stated), the Potency in [1] was 38.6 µM (active); in assay [2] it was 9.69 µM (active). Moreover, the result in assay [3] and in assay [4] was inactive. Further, the Potency result in [5], in assay [17], in assay [19], in assay [7], in assay [10] and in assay [11] was “inactive” throughout. Further, the Potency result in assay [12] and in [15] was “inactive” in each case.
